GPR151 ag: activators of human GPR151, primary screen, cell-based, PathHunter beta-arrestin, luminescence | G-protein coupled receptor 151 (Homo sapiens), Q8TDV0 | PathHunter beta-arrestin GPR151 cells | 650,000 compounds, 1% hits | activation, % at 11.2 µM; in the data active = activation above about 4.9%
MITF inh: MITF inhibitors, primary screen, biochemical, AlphaScreen, human. AlphaScreen MITF homodimerization, bead proximity signal. Microphthalmia-associated transcription factor (Homo sapiens), O75030. 650,000 compounds, 0.91% hits. inhibition, % at 2.6 µM; in the data active = inhibition above about 50%
Target sequence (O75030 whole entry, looked up): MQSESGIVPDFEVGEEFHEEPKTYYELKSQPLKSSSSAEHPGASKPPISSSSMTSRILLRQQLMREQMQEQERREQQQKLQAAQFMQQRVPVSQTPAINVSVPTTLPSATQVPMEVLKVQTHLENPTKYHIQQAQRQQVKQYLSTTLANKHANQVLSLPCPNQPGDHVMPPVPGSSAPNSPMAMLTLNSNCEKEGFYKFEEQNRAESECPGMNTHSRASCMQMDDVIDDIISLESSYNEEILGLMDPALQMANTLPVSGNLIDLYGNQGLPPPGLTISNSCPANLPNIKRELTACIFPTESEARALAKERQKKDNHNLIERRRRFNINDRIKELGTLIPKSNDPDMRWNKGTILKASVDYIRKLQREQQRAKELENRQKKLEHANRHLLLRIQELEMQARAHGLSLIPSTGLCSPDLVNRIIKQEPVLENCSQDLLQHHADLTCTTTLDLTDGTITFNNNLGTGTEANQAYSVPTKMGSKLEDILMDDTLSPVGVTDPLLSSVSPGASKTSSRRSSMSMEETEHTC
TEAD-YAP block: TEAD-YAP interaction inhibition, primary screen, TEAD-YAP interaction inhibitor project, luminescence, HEK-TIYL cells. TEAD-Gal4/YAP UAS-luciferase luminescence. inhibition, % at 9.12 µM. 640,000 compounds, 1.4% hits. AID 1259422, 2018; in the data active = inhibition above about 32%
FBW7 activator: FBW7 E3 ligase activators, primary screen, biochemical, AlphaScreen, human | F-box/WD repeat-containing protein 7 (Homo sapiens), Q969H0 | AlphaScreen FBW7–phospho-cyclin E peptide binding, activator screen | normalized activity (activation), % at 26.1 µM | 650,000 compounds, 0.13% hits; in the data active = normalized activity above about 1.9%;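 also: purified mutant Fbw7 with reduced substrate affinity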
GPR151 confirm: GPR151 activators, triplicate retest, confirmation, cell-based, PathHunter beta-arrestin, luminescence. activation, % at 11.2 µM. shares compounds with GPR151 ag. 6,700 tested, under 10 active. GPR151 PathHunter beta-arrestin cells, 90 min; % of EA-reagent control over plate median;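 active = mean percent activation across replicates above the confirmation screen cutoff of 4.91%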
GPR119 ag: GPR119 activators in beta-arrestin cells, counter-screen for GPR151 activator project, cell-based, PathHunter beta-arrestin, luminescence, triplicate. shares compounds with GPR151 ag. 90 min; 0 = compound-well median, 100 = enzyme-acceptor control. activation, % at 11.2 µM. 6,700 compounds, 0.3% hits. AID 1508611, 2020;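 active = mean percent activation in the counterscreen above 29.09%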;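 also: counterscreen on off-target GPR119 to flag nonselective hits from the GPR151 activator screen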
Large screens that a line does not name were inactive (follow-up assays come after a bar, where shown); ! = not confirmed by another sample. Compounds with a hit are over-represented: about 3.5% of the library has one in this group of screens.

O=C(N/N=C/c1ccccc1O)c1ccc(F)cc1	none
CCOc1ccccc1OCCN1CCOCC1	none
C/C(=N\NC(=O)CNC(=O)C1COc2ccccc2O1)c1ccccc1 (configuration not stated)	none
CCOc1ccc(-n2nc(C(=O)NCc3ccc(F)cc3)c3ccccc3c2=O)cc1	GPR151 ag 6.4 | GPR151 confirm inactive | GPR119 ag inactive
Cc1cc(C)c(C=Nc2ccccc2C(N)=O)c(C)c1	none
O=C(NNC(=S)Nc1ccccc1Cl)C1CC1	GPR151 ag 6.0 | GPR151 confirm inactive | GPR119 ag inactive
CCCC1CCc2c(sc(NS(=O)(=O)c3ccc(NC(C)=O)cc3)c2C(N)=O)C1 (configuration not stated)	GPR151 ag 10 | GPR151 confirm inactive | GPR119 ag inactive
O=c1nc2n(c3ccccc13)Cc1ccccc1-2	none
CCCCC[C@H](O)/C=C/[C@H]1C=CC(=O)[C@H]1C/C=C\CCCC(=O)O	GPR151 ag 5.8 (no result: TEAD-YAP block, FBW7 activator) | GPR151 confirm inactive | GPR119 ag inactive
CCCCCn1c(=S)[nH]c2cc(C(=O)Nc3cccc(Cl)c3)ccc2c1=O	none
CCOc1ccc(C(=O)N(Cc2nc(-c3ccc(OC)cc3)no2)C(C)C)cc1OCC	none
N#C/C(=C\c1cc(Br)ccc1OCc1ccccc1)c1nn(CCO)c(N)c1C#N	none
CCOc1ccc2nc(SCC(=O)Nc3ccc4c(c3)OCCO4)c(C#N)cc2c1	GPR151 ag 6.4 | GPR151 confirm inactive | GPR119 ag inactive
O=C(Cn1nnc2ccccc21)OCc1csc(-c2ccccc2)n1	none
Cc1cc(OCCN2CC(C)CC(C)C2)ccc1[N+](=O)[O-] (configuration not stated)	none
O=c1c(Cl)c(N2CCc3ccccc32)cnn1C12CC3CC(CC(C3)C1)C2	none
COc1ccc(N2CCN(Cc3ccc4ccccc4c3)C2=O)cc1	none
CN1CCN(C(=O)c2cc(S(=O)(=O)N3CCCCC3)c[nH]2)CC1	GPR151 ag 5.3 | GPR151 confirm inactive | GPR119 ag inactive
CC1CCCN(C(=O)COc2cc(=O)n(C)c3ccccc23)C1 (configuration not stated)	none
CCC(C)(C)n1nnnc1C(c1ccc(C)cc1)N1CCN(Cc2cccnc2)CC1 (configuration not stated)	GPR151 ag 6.4 | GPR151 confirm inactive | GPR119 ag inactive
CCOc1ccc(N2CC(C(=O)Nc3ccc(Br)cc3CC)CC2=O)cc1 (configuration not stated)	GPR151 ag 4.9 | GPR151 confirm inactive | GPR119 ag inactive
Cc1nc(NCc2ccco2)c2c3c(sc2n1)CCCC3	none
C/C=C(\C)CN1CCc2nnc(CCc3ccccc3)n2CC1	none
Nc1nnc(SCC(=O)NCCCCNC(=O)CSc2nnc(N)s2)s1	none
CC(=O)NNC(=O)c1ccc(Cl)cc1	none
CN(CC(=O)NC1CCCc2ccccc21)S(=O)(=O)c1ccc(Br)s1 (configuration not stated)	GPR151 ag 11 | GPR151 confirm inactive | GPR119 ag inactive
N=C1S/C(=C\c2cn[nH]c2-c2ccc(F)cc2)C(=O)N1c1nccs1	none
O=C(c1ccccc1)N1CCN(CC#CC2(O)CCCCC2)CC1	GPR151 ag 10 | GPR151 confirm inactive | GPR119 ag inactive
C#CC(C)(O)CCCC(C)(C)OC (configuration not stated)	none
O=C(C1CCCN1S(=O)(=O)c1cccs1)N1CCN(c2nc3ccc(F)cc3s2)CC1 (configuration not stated)	none
Cc1ccc(NC(=O)NCC2(O)CCCC2)cc1C	GPR151 ag 7.5 | GPR151 confirm inactive | GPR119 ag inactive
Cc1ccc(CNC(=O)C(C)SCc2ccccc2)cc1 (configuration not stated)	GPR151 ag 8.1 | GPR151 confirm inactive | GPR119 ag inactive
O=C(CCCN1C(=O)c2ccccc2C1=O)Nc1nnc(SCc2ccccc2)s1	none
O=C(NC1CC1)c1cc2nc(-c3ccco3)cc(C(F)(F)F)n2n1	none
O=C(O)c1ccc(N2Cc3ccncc3C2=O)cc1	none
COc1ccc(CSc2nc(CSC)cc(=O)[nH]2)cc1	none
COc1ccc(OCC(O)CN2CCCCCC2)cc1 (configuration not stated)	none
O=C1Nc2cc(C(=O)N3CCN(c4cccc(C(F)(F)F)c4)CC3)ccc2Sc2ccccc21	GPR151 ag 5.1 | GPR151 confirm inactive | GPR119 ag inactive
COc1ccc(-c2nnc3ccc(SCC(=O)Nc4ccccc4)nn23)cc1OC	none
Cc1cc2nc(SC(c3ccccc3)c3ccccc3)[nH]c2cc1C	none
CC(=O)Nc1ccc(NS(=O)(=O)c2ccccc2[N+](=O)[O-])cc1	none
COc1ccccc1-c1c(C(F)(F)F)oc2cc(OC(=O)C(C)C)ccc2c1=O	none
Cc1ccc(S(=O)(=O)N(C)Cc2nc(-c3cccc(C)c3)no2)cc1	none
COc1ccc(-c2noc(N3CCC(C(=O)NCc4ccc5c(c4)OCO5)CC3)n2)cc1	GPR151 ag 7.9 | GPR151 confirm inactive | GPR119 ag inactive
NC(=O)C1CCN(CC(=O)Nc2ccc(N3CCOCC3)cc2)CC1	GPR151 ag 5.9 | GPR151 confirm inactive | GPR119 ag inactive
O=C(Nc1cccc(C(F)(F)F)c1)Nc1nnc(N2CCCC2)s1	GPR151 ag 5.9 | GPR151 confirm inactive | GPR119 ag inactive
COC(=O)c1ccc(/C=N/NS(=O)(=O)c2cc(C)ccc2C)cc1	GPR151 ag 5.9 | GPR151 confirm inactive | GPR119 ag inactive
COc1ccc(Cl)cc1NS(=O)(=O)c1ccc(F)cc1	none
CC(NC(=O)C12CC3CC(CC(C3)C1)C2)C(=O)N1CCOCC1 (configuration not stated)	GPR151 ag 5.0 | GPR151 confirm inactive | GPR119 ag inactive
COc1ccccc1N1CCN(S(=O)(=O)c2cc(C)sc2C)CC1	GPR151 ag 6.1 | GPR151 confirm inactive | GPR119 ag inactive
Oc1cccc2ccc(Nc3ccccn3)nc12	GPR151 ag 5.1, MITF inh 108.1, TEAD-YAP block 85.9 | GPR151 confirm inactive | GPR119 ag inactive
CCOC(=O)CCCN(Cc1ccc(Cl)cc1Cl)S(=O)(=O)c1ccc(F)c(C)c1	GPR151 ag 5.0 | GPR151 confirm inactive | GPR119 ag inactive
CC(C)C[C@@H](NC(=O)OCC1c2ccccc2-c2ccccc21)C(=O)O	GPR151 ag 7.8 (no result: TEAD-YAP block) | GPR151 confirm inactive | GPR119 ag inactive
COc1cc(C2C(=O)N(C3CCC(C)CC3)CC(=O)N2CCC2=CCCCC2)ccc1OC(C)C (configuration not stated)	none
Clc1ccc(Cn2ncc3c(NCCN4CCOCC4)ncnc32)cc1	GPR151 ag 6.7 | GPR151 confirm inactive | GPR119 ag inactive

From PubChem BioAssay
